Columns and labels:
Assay in all cases: PBM binding z-score (relative to random genomic background probes); higher = stronger binding; sequences stand for … in GC…GCGATTGACAGCGTAGAATGAAGG
[1] = tested on: FXR:RXRa (NR concentration 270 nM, RXRa partner concentration 90 nM)
In short: (§1)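 The probes on custom Agilent 4×180K protein-binding microarrays were double-stranded, with 34-nt variable regions bearing direct-repeat seeds, single-nucleotide variants, half-site ablations and random human genomic background sequences. Incubation lasted 1 h with ligand-free nuclear receptor dimers in PBS pH 7.4, 2% milk, 0.02% Triton X-100, 1 mM DTT, 0.2 mg/mL BSA and 0.4 mg/ml salmon testes DNA. Antibodies against each partner (one per run) detected bound dimers, and fluorescence scans were regression-normalized. Binding z-scores take the random background probes as reference.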

[2] = tested on: LXRa:RXRa (NR concentration 270 nM, RXRa partner concentration 90 nM)
In short: as §1

[3] = tested on: LXRa homodimer (NR concentration 270 nM)
In short: as §1

[4] = tested on: LXRb:RXRa (NR concentration 270 nM, RXRa partner concentration 90 nM)
In short: as §1

[5] = tested on: LXRb homodimer (NR concentration 270 nM)
In short: as §1

[6] = tested on: PPARa:RXRa (NR concentration 270 nM, RXRa partner concentration 90 nM)
In short: as §1

[7] = tested on: PPARg:RXRa (NR concentration 180 nM, RXRa partner concentration 90 nM)
In short: as §1

[8] = tested on: PPARg:RXRa 270nM:90nM, anti-RXR (NR concentration 270 nM, RXRa partner concentration 90 nM)
In short: as §1

[9] = tested on: PPARg:RXRa 30nM:10nM, anti-RXR (NR concentration 30 nM, RXRa partner concentration 10 nM)
In short: as §1

[10] = tested on: PPARg:RXRa 90nM:30nM, anti-RXR (NR concentration 90 nM, RXRa partner concentration 30 nM)
In short: as §1

[11] = tested on: PPARg:RXRa DBDmut IVT, anti-RXR (DBD mutation: RXRa K156A/R161A, NR concentration 270 nM, RXRa partner concentration 90 nM)
In short: as §1

[12] = tested on: PPARg:RXRa IVT, anti-PPARg (NR concentration 270 nM, RXRa partner concentration 90 nM)
In short: as §1

[13] = tested on: PPARg DBDmut:RXRa IVT, anti-PPARg (DBD mutation: PPARg1 K132A/R137A, NR concentration 270 nM, RXRa partner concentration 90 nM)
In short: as §1

[14] = tested on: PPARg DBDmut IVT, anti-PPARg (DBD mutation: PPARg1 K132A/R137A, NR concentration 270 nM)
In short: as §1

[15] = tested on: PPARg homodimer (NR concentration 180 nM)
In short: as §1

[16] = tested on: PXR:RXRa (NR concentration 270 nM, RXRa partner concentration 90 nM)
In short: as §1

[17] = tested on: PXR homodimer (NR concentration 270 nM)
In short: as §1

[18] = tested on: RARa:RXR (NR concentration 270 nM, RXRa partner concentration 90 nM)
In short: as §1

[19] = tested on: RARa homodimer (NR concentration 270 nM)
In short: as §1

[20] = tested on: RARb:RXRa (NR concentration 270 nM, RXRa partner concentration 90 nM)
In short: as §1

Sequence | PBM binding z-score [1] | PBM binding z-score [2] | PBM binding z-score [3] | PBM binding z-score [4] | PBM binding z-score [5] | PBM binding z-score [6] | PBM binding z-score [7] | PBM binding z-score [8] | PBM binding z-score [9] | PBM binding z-score [10] | PBM binding z-score [11] | PBM binding z-score [12] | PBM binding z-score [13] | PBM binding z-score [14] | PBM binding z-score [15] | PBM binding z-score [16] | PBM binding z-score [17] | PBM binding z-score [18] | PBM binding z-score [19] | PBM binding z-score [20]
AGCACGAGGGCAATGAGTTGATAGCACGGGTGGC | 0.125 | 0.129 | -0.673 | -0.297 | -0.733 | 0.58 | 0.928 | -0.00435 | -0.788 | -0.265 | 1.23 | 0.791 | -0.0946 | -0.486 | -0.285 | 1.56 | 5.64 | 0.00535 | -0.029 | 2.14
GCTAGTTGGTCAGTAAAAGGTCCCACACCGGTCG | -0.338 | -0.272 | -0.431 | -0.485 | -0.39 | -0.0763 | -0.0473 | 0.383 | -0.539 | -0.225 | 0.066 | 0.0788 | -0.0613 | -0.438 | 0.327 | -0.35 | -0.579 | 0.0824 | 0.292 | 0.845
AAAATGAGGTTATTAAGATCAGGGAATTGCGGTC | 1.95 | 1.63 | 0.3 | 1.44 | -0.0347 | 2.8 | 2.05 | 2.19 | 0.556 | 1.48 | 3.99 | 3.21 | 0.794 | 0.452 | 0.921 | 1.23 | 0.722 | 1.41 | 0.567 | 1.51
ACTCGGAGGACAAAGGACAGAGCTACGCCAGTGA | -0.12 | -0.373 | -0.502 | -0.866 | -0.449 | -0.215 | 1.23 | 1.16 | 0.109 | 0.942 | -0.0501 | -0.429 | -0.346 | -1.22 | -0.327 | -0.688 | -0.112 | -0.495 | -0.7 | 1.62
ATTTCTAGGTAAAGTTCAGTGAAAGATCGATAGA | 1.69 | 2.17 | 1.41 | 1.4 | 1.27 | 2.82 | 3.19 | 4.21 | 2.41 | 4.03 | 4.75 | 4.3 | 2.07 | 2.14 | 2.58 | 2.41 | 2.25 | 1.36 | 2.45 | 2.95
TAGCCTAGGACATGGGCCAGTATACCACGCGAAC | -0.615 | -0.64 | -0.616 | -0.618 | -0.673 | -0.454 | 0.715 | -0.284 | -0.595 | -0.49 | -1.18 | -0.594 | -0.263 | -0.978 | -0.814 | -0.387 | -0.477 | -0.815 | -0.515 | 0.0238
CCTAGCAGGCCAGGGGCACTCAAGCATTTCGCTT | -0.742 | -0.659 | -0.647 | -0.578 | -1.19 | -0.331 | -0.281 | -0.0349 | -0.949 | -0.765 | 0.0628 | -0.609 | -1.68 | -1.6 | -1.02 | -0.801 | -0.66 | -0.684 | -1.15 | 0.377
AGAATGATGTTAAGATCAGGGAAACAGAATACAT | -0.488 | -0.548 | -0.153 | -0.269 | -0.588 | -0.205 | 0.948 | -0.174 | 0.282 | -0.132 | -0.786 | -0.128 | -0.544 | 0.266 | -0.958 | -0.441 | -0.00916 | -0.274 | 0.423 | -0.436
CCGACTGGGGCAGAAAGGTTGCCATACCATCCGG | -0.157 | -0.408 | -0.611 | -0.446 | -1.22 | 0.46 | 0.735 | 1.19 | -0.155 | 0.7 | 1.37 | 1.17 | -1.21 | -1.54 | -0.128 | -0.241 | -0.699 | -0.0627 | -0.964 | 0.6
ATCGCAAGGTCGACGAGGTGAGTATACACCGTTT | 1.64 | 1.32 | -0.778 | 1.06 | -0.359 | 2.74 | 1.28 | 0.926 | -0.0262 | 0.379 | -0.013 | 1.1 | 0.104 | 0.00511 | 0.0263 | 1.89 | 0.566 | 2.55 | -0.403 | 2.49
AGTCAAAGTTCATCTAGCTAACGTAAGATATGCT | 6.22 | 5.88 | 4.89 | 3.8 | 1.73 | 4.45 | 6.14 | 6.05 | 3.68 | 5.44 | 0.278 | 2.41 | 1.28 | 0.69 | 2.37 | 4.83 | 4.89 | 3.89 | 1.29 | 4.79
TCAGACAGGTGAAGGTAACGCAGGTACGCAGTCG | 0.226 | 0.481 | -0.607 | 0.397 | -0.402 | 1.16 | 0.779 | 1.98 | 3.58 | 2.71 | 2.13 | 1.24 | 0.76 | 0.126 | -0.401 | 0.411 | -0.161 | 0.66 | 0.254 | 1.16
ATATGTAGGTTAATGGTCATTCAGGTTGGTTCGC | 0.826 | 1.09 | 0.821 | 1.24 | 0.469 | 4.6 | 7.74 | 7.54 | 6.76 | 7.88 | 7.35 | 7.31 | 4.17 | 3.57 | 2.47 | 1.23 | 0.787 | 0.723 | 1.49 | 1.45

From the supplement of paper PMC6555819
